# Experimental data: the supplement of paper PMC8728848
# The full list was thinned out, with the strongest signals kept by preference.
# Columns and labels:
# Test in all cases: glycan array binding signal (z-score within array); higher = stronger binding
# Conditions in all cases: glycan notation: IUPAC condensed, linker removed
# [1] = molecular target: Fuc(a1-2)Gal(b1-3)GalNAc(a1-3)[Fuc(a1-2)]Gal(b1-4)GlcNAc
# Summary of the method: (§1)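 Glycan array binding is given as a within-array Z-score, which can be read as non-binding when negative. The arrays, 3228 of them, came from the Consortium for Functional Glycomics database and were retained only where the protein sequence was available. Z-scores were averaged across arrays of the same protein sequence at different concentrations or buffers and across linkers.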
# [2] = molecular target: Fuc(a1-2)Gal(b1-3)GlcNAc(b1-3)Gal(b1-4)Glc
# Summary of the method: as §1
# [3] = molecular target: Fuc(a1-2)Gal(b1-3)GlcNAc(b1-3)[Fuc(a1-3)[Gal(b1-4)]GlcNAc(b1-6)]Gal(b1-4)Glc
# Summary of the method: as §1
# [4] = molecular target: Fuc(a1-2)Gal(b1-4)[Fuc(a1-3)]GlcNAc(b1-3)Gal(b1-4)[Fuc(a1-3)]GlcNAc(b1-3)Gal(b1-4)[Fuc(a1-3)]GlcNAc
# Summary of the method: as §1
# [5] = molecular target: Fuc(a1-2)[Gal(a1-3)]Gal(b1-4)GlcNAc(b1-2)Man(a1-3)[Fuc(a1-2)[Gal(a1-3)]Gal(b1-4)GlcNAc(b1-2)Man(a1-6)]Man(b1-4)GlcNAc(b1-4)GlcNAc
# Summary of the method: as §1
# [6] = molecular target: Fuc(a1-2)[Gal(a1-3)]Gal(b1-4)[Fuc(a1-3)]GlcNAc
# Summary of the method: as §1
# [7] = molecular target: Fuc(a1-2)[GalNAc(a1-3)]Gal(b1-4)[Fuc(a1-3)]GlcNAc
# Summary of the method: as §1
# [8] = molecular target: Fuc(a1-3)[Gal(b1-4)]GlcNAc(b1-4)Gal(b1-4)[Fuc(a1-3)]GlcNAc
# Summary of the method: as §1
# [9] = molecular target: Fuc(a1-3)[Gal(b1-4)]GlcNAc(b1-6)[Gal(b1-3)GlcNAc(b1-3)]Gal(b1-4)Glc
# Summary of the method: as §1
# [10] = molecular target: Fuc(a1-3)[GalNAc(b1-4)]GlcNAc
# Summary of the method: as §1
# Fuc(a1-4)GlcNAc = molecular target: Fuc(a1-4)GlcNAc
# Summary of the method: as §1
# Gal(b1-4)Glc6S = molecular target: Gal(b1-4)Glc6S
# Summary of the method: as §1
# [11] = molecular target: Gal(b1-4)GlcNAc(b1-2)Man(a1-3)[Gal(b1-4)GlcNAc(b1-2)Man(a1-6)]Man(b1-4)GlcNAc(b1-4)GlcNAc
# Summary of the method: as §1
# [12] = molecular target: Gal(b1-4)GlcNAc(b1-2)Man(a1-6)Man(b1-4)GlcNAc(b1-4)GlcNAc
# Summary of the method: as §1
# [13] = molecular target: Gal(b1-4)GlcNAc(b1-3)[Gal(b1-4)GlcNAc(b1-6)]GalNAc
# Summary of the method: as §1
# [14] = molecular target: Gal(b1-4)GlcNAc(b1-6)GalNAc
# Summary of the method: as §1
# [15] = molecular target: Gal3S(b1-3)[Fuc(a1-4)]GlcNAc
# Summary of the method: as §1
# [16] = molecular target: GalNAc(b1-3)Gal(a1-4)Gal(b1-4)GlcNAc
# Summary of the method: as §1
# Glc(b1-4)Glc = molecular target: Glc(b1-4)Glc
# Summary of the method: as §1
# [17] = molecular target: GlcNAc(b1-3)Gal(b1-4)GlcNAc
# Summary of the method: as §1
# [18] = molecular target: GlcNAc(b1-3)[GlcNAc(b1-6)]GalNAc
# Summary of the method: as §1
# [19] = molecular target: GlcNAc(b1-4)Gal(b1-4)GlcNAc
# Summary of the method: as §1
# [20] = molecular target: GlcNAc(b1-4)[GlcNAc(b1-6)]GalNAc
# Summary of the method: as §1
# Kdn(a2-6)Gal(b1-4)GlcNAc = molecular target: Kdn(a2-6)Gal(b1-4)GlcNAc
# Summary of the method: as §1
# [21] = molecular target: Man(a1-2)Man(a1-2)Man(a1-3)Man
# Summary of the method: as §1
# [22] = molecular target: Man(a1-2)Man(a1-2)Man(a1-6)[Man(a1-3)]Man
# Summary of the method: as §1
# Man(a1-2)Man(a1-3)Man = molecular target: Man(a1-2)Man(a1-3)Man
# Summary of the method: as §1
# [23] = molecular target: Man(a1-2)Man(a1-3)[Man(a1-2)Man(a1-6)]Man
# Summary of the method: as §1
# [24] = molecular target: Man(a1-2)Man(a1-3)[Man(a1-2)Man(a1-6)]Man(a1-6)[Man(a1-2)Man(a1-2)Man(a1-3)]Man
# Summary of the method: as §1
# [25] = molecular target: Man(a1-2)Man(a1-6)[Man(a1-3)]Man(a1-6)[Man(a1-2)Man(a1-2)Man(a1-3)]Man
# Summary of the method: as §1
# [26] = molecular target: Man(a1-2)Man(a1-6)[Man(a1-3)]Man(a1-6)[Man(a1-2)Man(a1-2)Man(a1-3)]Man(b1-4)GlcNAc(b1-4)GlcNAc
# Summary of the method: as §1
# Man(a1-6)Man = molecular target: Man(a1-6)Man
# Summary of the method: as §1
# Man(b1-4)GlcNAc = molecular target: Man(b1-4)GlcNAc
# Summary of the method: as §1
# Neu5Ac(a2-3)Gal = molecular target: Neu5Ac(a2-3)Gal
# Summary of the method: as §1
# [27] = molecular target: Neu5Ac(a2-3)Gal(b1-3)GalNAc(b1-4)[Neu5Ac(a2-3)]Gal(b1-4)Glc
# Summary of the method: as §1
# [28] = molecular target: Neu5Ac(a2-3)Gal(b1-3)GlcNAc(b1-3)Gal(b1-4)GlcNAc
# Summary of the method: as §1
# [29] = molecular target: Neu5Ac(a2-3)Gal(b1-3)GlcNAc(b1-3)GalNAc
# Summary of the method: as §1
# [30] = molecular target: Neu5Ac(a2-3)Gal(b1-4)GlcNAc(b1-3)Gal(b1-4)[Fuc(a1-3)]GlcNAc
# Summary of the method: as §1
# [31] = molecular target: Neu5Ac(a2-3)Gal(b1-4)[Fuc(a1-3)]GlcNAc(b1-3)Gal(b1-4)[Fuc(a1-3)]GlcNAc(b1-3)Gal(b1-4)[Fuc(a1-3)]GlcNAc
# Summary of the method: as §1
# Neu5Ac(a2-6)Gal = molecular target: Neu5Ac(a2-6)Gal
# Summary of the method: as §1
# [32] = molecular target: Neu5Ac(a2-6)Gal(b1-4)GlcNAc(b1-3)GalNAc
# Summary of the method: as §1
# Neu5Ac(a2-6)GalNAc = molecular target: Neu5Ac(a2-6)GalNAc
# Summary of the method: as §1
# [33] = molecular target: Neu5Ac(a2-8)Neu5Ac(a2-3)Gal(b1-4)Glc
# Summary of the method: as §1
binder,measurement,setting,value
"CTLY 1 (Homo sapiens), Q6ZS10 (protein) AITCPEGWLPFEGKCYYFSPSTKSWDEARMFCQENYSHLVIINSFAEHNFVAKAHGSPRVYWLGLNDRAQEGDWRWLDGSPVTLSFWEPEEPNNIHDEDCATMNKGGTWNDLSCYKTTYWICERKGLNDIFEAQKIEWHE",glycan array binding signal (z-score),[1],-0.207
same,glycan array binding signal (z-score),[2],-0.241
same,glycan array binding signal (z-score),[3],-0.239
same,glycan array binding signal (z-score),[4],4.81
same,glycan array binding signal (z-score),[5],-0.174
same,glycan array binding signal (z-score),[6],-0.207
same,glycan array binding signal (z-score),[7],5.5
same,glycan array binding signal (z-score),[8],0.526
same,glycan array binding signal (z-score),[9],-0.219
same,glycan array binding signal (z-score),[10],-0.188
same,glycan array binding signal (z-score),Fuc(a1-4)GlcNAc,-0.24
same,glycan array binding signal (z-score),Gal(b1-4)Glc6S,-0.248
same,glycan array binding signal (z-score),[11],-0.242
same,glycan array binding signal (z-score),[12],-0.226
same,glycan array binding signal (z-score),[13],-0.246
same,glycan array binding signal (z-score),[14],-0.23
same,glycan array binding signal (z-score),[15],1.29
same,glycan array binding signal (z-score),[16],-0.243
same,glycan array binding signal (z-score),Glc(b1-4)Glc,-0.243
same,glycan array binding signal (z-score),[17],-0.237
same,glycan array binding signal (z-score),[18],-0.066
same,glycan array binding signal (z-score),[19],-0.212
same,glycan array binding signal (z-score),[20],0.086
same,glycan array binding signal (z-score),Kdn(a2-6)Gal(b1-4)GlcNAc,-0.232
same,glycan array binding signal (z-score),[21],6.07
same,glycan array binding signal (z-score),[22],10.1
same,glycan array binding signal (z-score),Man(a1-2)Man(a1-3)Man,1.1
same,glycan array binding signal (z-score),[23],4.5
same,glycan array binding signal (z-score),[24],8.68
same,glycan array binding signal (z-score),[25],4.81
same,glycan array binding signal (z-score),[26],0.475
same,glycan array binding signal (z-score),Man(a1-6)Man,-0.228
same,glycan array binding signal (z-score),Man(b1-4)GlcNAc,-0.239
same,glycan array binding signal (z-score),Neu5Ac(a2-3)Gal,-0.238
same,glycan array binding signal (z-score),[27],-0.231
same,glycan array binding signal (z-score),[28],-0.235
same,glycan array binding signal (z-score),[29],-0.237
same,glycan array binding signal (z-score),[30],-0.238
same,glycan array binding signal (z-score),[31],1.04
same,glycan array binding signal (z-score),Neu5Ac(a2-6)Gal,-0.253
same,glycan array binding signal (z-score),[32],-0.235
same,glycan array binding signal (z-score),Neu5Ac(a2-6)GalNAc,-0.248
same,glycan array binding signal (z-score),[33],-0.252
